# Test results published in the supplement of paper PMC11624193, “Coupling cellular drug-target engagement to downstream pharmacology with CeTEAM” (Nature Communications, 2024).
# Values joined by “and” are separate entries in the source; they are usually repeats but may differ in a detail not shown here. Equal entries are not always repeated. Structures can show the parent of a compound that is named as a salt. Unmarked numbers belong to inactive results.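 Rule for the calls: active = log2 fold change beyond 2 SD from the library mean after excluding viability outliers; inactive = within 2 SD.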
# Molecular target: PARP1 L713F-nLuc biosensor (HCT116) (UniProt P09874)
# Sequence (P09874 whole entry L713F, looked up): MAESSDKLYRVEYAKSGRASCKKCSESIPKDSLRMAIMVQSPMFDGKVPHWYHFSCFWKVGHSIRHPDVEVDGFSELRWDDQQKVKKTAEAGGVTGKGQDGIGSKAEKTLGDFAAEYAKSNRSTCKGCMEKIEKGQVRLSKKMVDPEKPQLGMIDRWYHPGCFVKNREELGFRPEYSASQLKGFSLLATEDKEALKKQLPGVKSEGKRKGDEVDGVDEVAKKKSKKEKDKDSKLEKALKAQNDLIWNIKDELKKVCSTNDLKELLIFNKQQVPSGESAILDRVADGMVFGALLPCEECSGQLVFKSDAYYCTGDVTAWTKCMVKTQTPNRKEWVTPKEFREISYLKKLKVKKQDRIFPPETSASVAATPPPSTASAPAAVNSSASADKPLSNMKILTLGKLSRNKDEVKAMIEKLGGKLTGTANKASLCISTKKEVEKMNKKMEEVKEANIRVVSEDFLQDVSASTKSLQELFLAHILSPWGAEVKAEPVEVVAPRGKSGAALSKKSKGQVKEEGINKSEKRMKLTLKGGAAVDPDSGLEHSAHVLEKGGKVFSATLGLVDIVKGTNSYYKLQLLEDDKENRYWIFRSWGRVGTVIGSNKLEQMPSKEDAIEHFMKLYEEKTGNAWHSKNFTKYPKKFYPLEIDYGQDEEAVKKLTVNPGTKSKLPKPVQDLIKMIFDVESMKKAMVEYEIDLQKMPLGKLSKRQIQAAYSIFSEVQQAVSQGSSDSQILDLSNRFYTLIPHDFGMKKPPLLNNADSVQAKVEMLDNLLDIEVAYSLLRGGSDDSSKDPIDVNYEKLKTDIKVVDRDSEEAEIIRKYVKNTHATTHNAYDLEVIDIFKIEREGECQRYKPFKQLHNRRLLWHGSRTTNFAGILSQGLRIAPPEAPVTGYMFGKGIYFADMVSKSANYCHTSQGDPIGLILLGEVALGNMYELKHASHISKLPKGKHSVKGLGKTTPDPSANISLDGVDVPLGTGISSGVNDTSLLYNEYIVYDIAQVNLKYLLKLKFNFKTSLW
# Assay: PARP1 L713F-nLuc/akaLuc ratio relative to DMSO control (biosensor stabilization) (fold change); higher = more PARP1 biosensor stabilization (target engagement / stabilizer), active = hit call of the paper
# Conditions: stock concentration (mM; final µM = stock mM x 1): 10; 24 h
row,SMILES,PARP1 L713F-nLuc/akaLuc ratio
1,COc1cc2ncnc(Nc3cccc(Cl)c3F)c2cc1OC(=O)N1CCN(C)C[C@H]1C,1.31
2,NC(=O)c1ccc(Oc2ccc(C(N)=O)cc2)cc1,1.27
3,O=C(c1cc(Cn2c(=O)[nH]c(=O)c3c(F)cccc32)ccc1F)N1CCN(c2ncccn2)CC1 [Senaparib],3.98 (active)
4,CCn1c(-c2nonc2N)nc2c(C#CC(C)(C)O)ncc(OC[C@H]3CCCNC3)c21,1.03 and 0.895
5,COc1cc(OC2CCN(C)CC2)ccc1Nc1ncc2c(n1)n(C1CCCC1)c(=O)n2C,1.18
6,O=C1CCC(N2C(=O)c3ccccc3C2=O)C(=O)N1 (centres undefined) [Thalidomide],0.757
7,N=C(N)NC(=N)NCCc1ccccc1 [Phenformin (hydrochloride)],0.696
8,O=C(NC[C@H](O)CN1CCc2ccccc2C1)c1cc(NC2COC2)ncn1,0.532 and 0.854
9,O=C(O)c1ccc(O)c2ncccc12,0.734
10,O=C1/C(=C/c2ccc(O)c(Br)c2)CCC/C1=C\c1ccc(O)c(Br)c1 [Histone Acetyltransferase Inhibitor II],2.06
11,Nc1nc(Cl)nc2c1ncn2[C@H]1C[C@H](O)[C@@H](CO)O1 [Cladribine],0.383
12,CN1CCN(c2ccc(Nc3ncc4cc(C#N)c(=O)n(C5CCCC5)c4n3)cc2)CC1,0.701
13,C[C@@H]1CCN(C(=O)CC#N)C[C@@H]1N(C)c1ncnc2[nH]ccc12 [Tofacitinib],0.723
14,CCCCC[C@H](O)CC(=O)CCc1ccc(O)c(OC)c1 [[6]-Gingerol],1.5
15,O=C(CCCCCCC(=O)NO)NO [Suberoyl bis-hydroxamic acid],0.788
16,CS(=O)(=O)c1ccc(-c2nnc(/C=C/c3nnc(-c4ccc(C#N)cc4)o3)n2-c2ccccc2Cl)nc1,0.886
17,CCCCCCCCCCCCCC(=S)NCCCC[C@H](NC(=O)OCc1ccccc1)C(=O)Nc1ccccc1 [Thiomyristoyl],1.08
18,COC(=O)c1ccc2c(c1)[nH]c1ncnc(NCCCN3CCCCC3)c12,1.02
19,COc1cc2nc(N3CCCN(C)CC3)nc(NC3CCN(Cc4ccccc4)CC3)c2cc1OC,0.488
20,c1cc(SSc2ccns2)sn1,1.1

row,SMILES,PARP1 L713F-nLuc/akaLuc ratio
1,CC(=O)c1c(C)cc2cccc(O)c2c1O [Nepodin],0.91
2,CC(C)[C@@](C)(O)[C@@H]1CN(c2nc(-c3[nH]nc4ncccc34)c(F)cc2Cl)CCN1,0.823
3,COC(=O)Nc1nc2cc(Sc3ccccc3)ccc2[nH]1 [Fenbendazole],2.66
4,O=C(c1ccc(C(=O)N2CCC(N3CCCC3)CC2)c(Nc2ccccc2)c1)N1CCC(N2CCCC2)CC1,0.936
5,"CCOC(=O)c1c[nH]c2c(ccc3cccnc32)c1=O [1,4-DPCA ethyl ester]",1.19
6,O=C(NOCCO)c1ccc2cncn2c1Nc1ccc(I)cc1F,0.421
7,CCCS(=O)(=O)N[C@H]1C[C@@H](N(C)c2ncnc3[nH]ccc23)C1 [Abrocitinib],0.869
8,CCN(CC)CCCC(C)Nc1c2ccc(Cl)cc2nc2ccc(OC)cc12 (centres undefined) [Quinacrine Dihydrochloride Dihydrate],0.656
9,C[C@@H](COCCC(=O)N1CCN(c2ncc(C(F)(F)F)cn2)CC1)Nc1cn[nH]c(=O)c1C(F)(F)F,2.09
10,"Nc1nc2cc(-c3ccc4ncc(C(=O)N5CCOCC5)n4c3)ccc2o1 [Serabelisib (INK-1117,MLN-1117,TAK-117)]",1.31
11,Cc1ccc(NC(=O)c2ccc(CN3CCN(C)CC3)cc2)cc1Nc1nc(-c2cccnc2)cs1 [Masitinib (AB1010)],0.851
12,Nc1nc(Nc2ccc(S(N)(=O)=O)cc2)nn1C(=O)c1c(F)cccc1F,0.483
13,Cn1ncc(Cl)c1-c1cc(C(=O)N[C@H](CN)Cc2cccc(F)c2)sc1Cl [Afuresertib (hydrochloride)],0.764
14,COc1cc(OC)c2c(=O)[nH]c(-c3cc(C)c(OCCO)c(C)c3)nc2c1 [Apabetalone],1.28
15,COc1cc(OC)cc(-c2noc(N3CCN(C)C4(CCN(c5ccnc(C)c5)CC4)C3)n2)c1,0.971
16,CNC(=O)c1cc(COc2nnc(Nc3ccc(Cl)cc3)c3ccoc23)ccn1 [Telatinib],1.17
17,CC(C)(Oc1ccc(Cl)cc1)C(=O)Nc1ccc(OCc2ccc(C#N)cc2)cc1 [AMPK activator 4],1.2
18,Cn1cc(CCn2cnc(-c3cnn(C)c3)c2-c2ccc(C#N)cc2)cn1,0.997
19,CCCC(=O)c1c(O)c(Cc2c(O)c(Cc3c(O)c(C)c(OC)c(C(=O)CCC)c3O)c(O)c(C(=O)[C@@H](C)CC)c2O)c(O)c(C)c1OC [Agrimol B],1.14
